The supplement of paper PMC10849652
Of roughly 7,900 targets only a part is listed; those with a hit were picked by preference. About 0.6% of all pairs of compound and target were hits.

Key:
Assay in all cases: log2 fold change, soluble protein after heating vs DMSO (PISA); higher = thermal stabilisation; K562 cells, 10 uM, 30 min; active = over 0.2 and 3.5 SD of the protein, either way, in both replicates (recomputed)
[1] = compound: Cc1ccc(NC(=O)c2ccc(CN3CC[C@H](N(C)C)C3)c(C(F)(F)F)c2)cc1Nc1nccc(-c2cncnc2)n1 [bafetinib]
Summary of the method: (§1)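 Quantification of soluble protein used TMTpro 16plex LC-MS/MS, with channel sums equalised. Samples were the supernatant after 21,000xg for 90 min of pooled aliquots from K562 cells (2×10^6 cells/mL) treated with 10 μM compound for 30 min, heated for 3 min over 48°C-58°C, and extracted in PBS with 0.5% NP-40 at 4°C. Values, from duplicates, describe thermal stability against control samples on a log2 fold-change scale.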

[2] = compound: Cc1cccc(CC(=O)N2CCc3c2ccc(-c2cn(C)c4ncnc(N)c24)c3F)n1
Summary of the method: as §1

[3] = compound: Cc1cn(-c2cc(NC(=O)c3ccc(C)c(Nc4nccc(-c5cccnc5)n4)c3)cc(C(F)(F)F)c2)cn1 [nilotinib]
Summary of the method: as §1

[4] = compound: Cc1nc(Nc2n[nH]c3c2CN(C(=O)N[C@H](CN(C)C)c2ccccc2)C3(C)C)c2sccc2n1
Summary of the method: as §1

[5] = compound: Cc1nc(Nc2ncc(C(=O)Nc3c(C)cccc3Cl)s2)cc(N2CCN(CCO)CC2)n1 [dasatinib]
Summary of the method: as §1

[6] = compound: Cc1ncc(-c2ccnc(Nc3ccc(S(C)(=O)=O)cc3)n2)n1C(C)C
Summary of the method: as §1

[7] = compound: Cn1cc(-c2ccc3c(c2)CCN3C(=O)Cc2cccc(C(F)(F)F)c2)c2c(N)ncnc21
Summary of the method: as §1

[8] = compound: Cn1cc(-c2ccc3nnc(C(F)(F)c4ccc5ncccc5c4)n3n2)cn1
Summary of the method: as §1

[9] = compound: Cn1cncc1[C@@](N)(c1ccc(Cl)cc1)c1ccc2c(c1)c(-c1cccc(Cl)c1)cc(=O)n2C [tipifarnib]
Summary of the method: as §1

[10] = compound: FC(F)(F)c1ccc(/C=C/c2nc(COc3ccc(CCCCn4ccnn4)cc3)co2)cc1 [mubritinib]
Summary of the method: as §1

[11] = compound: NC(=O)Nc1cc(-c2cccc(F)c2)sc1C(=O)N[C@H]1CCCNC1
Summary of the method: as §1

[12] = compound: NC(=O)c1cnc(N[C@@H]2CCCC[C@@H]2N)nc1Nc1cccc(-n2nccn2)c1
Summary of the method: as §1

[13] = compound: NC1(c2ccc(-c3nc4ccn5c(=O)[nH]nc5c4cc3-c3ccccc3)cc2)CCC1
Summary of the method: as §1

[14] = compound: NCC(=O)Nc1ccc(-n2nc(C(F)(F)F)cc2-c2ccc3c(ccc4ccccc43)c2)cc1
Summary of the method: as §1

[15] = compound: Nc1ccccc1NC(=O)c1ccc(CNC(=O)OCc2cccnc2)cc1 [entinostat]
Summary of the method: as §1

[16] = compound: O=C(CCCCCCC(=O)Nc1ccccc1)NO [vorinostat]
Summary of the method: as §1

[17] = compound: O=C(CCCCCCNC(=O)c1cnc(N(c2ccccc2)c2ccccc2Cl)nc1)NO [citarinostat]
Summary of the method: as §1

[18] = compound: O=C(O)c1ccc2c(c1)nc(Nc1cccc(Cl)c1)c1ccncc12 [silmitasertib]
Summary of the method: as §1

[19] = compound: O=C1NC(=O)C(c2cnc3ccccn23)=C1c1cn2c3c(cc(F)cc13)CN(C(=O)N1CCCCC1)CC2
Summary of the method: as §1

[20] = compound: c1cc(OCCN2CCCCC2)cc(-c2n[nH]c3ccc(-c4nnc[nH]4)cc23)c1
Summary of the method: as §1

Measured: log2 fold change

HIC2 (UniProt Q96JB3)
inactive: [1] 0.065 | [2] 0.006 | [3] 0.075 | [5] 0.071 | [6] -0.181 | [7] -0.124 | [8] -0.032 | [9] -0.051 | [10] -0.051 | [11] -0.071 | [12] -0.06 | [13] 0.016 | [14] 0.101 | [15] -0.027 | [16] -0.027 | [17] -0.019 | [18] 0.098 | [19] 0.121 | [20] -0.233
active: [4] -0.446

GYS1 (UniProt P13807)
Sequence of UniProt P13807 (P13807 whole entry, looked up): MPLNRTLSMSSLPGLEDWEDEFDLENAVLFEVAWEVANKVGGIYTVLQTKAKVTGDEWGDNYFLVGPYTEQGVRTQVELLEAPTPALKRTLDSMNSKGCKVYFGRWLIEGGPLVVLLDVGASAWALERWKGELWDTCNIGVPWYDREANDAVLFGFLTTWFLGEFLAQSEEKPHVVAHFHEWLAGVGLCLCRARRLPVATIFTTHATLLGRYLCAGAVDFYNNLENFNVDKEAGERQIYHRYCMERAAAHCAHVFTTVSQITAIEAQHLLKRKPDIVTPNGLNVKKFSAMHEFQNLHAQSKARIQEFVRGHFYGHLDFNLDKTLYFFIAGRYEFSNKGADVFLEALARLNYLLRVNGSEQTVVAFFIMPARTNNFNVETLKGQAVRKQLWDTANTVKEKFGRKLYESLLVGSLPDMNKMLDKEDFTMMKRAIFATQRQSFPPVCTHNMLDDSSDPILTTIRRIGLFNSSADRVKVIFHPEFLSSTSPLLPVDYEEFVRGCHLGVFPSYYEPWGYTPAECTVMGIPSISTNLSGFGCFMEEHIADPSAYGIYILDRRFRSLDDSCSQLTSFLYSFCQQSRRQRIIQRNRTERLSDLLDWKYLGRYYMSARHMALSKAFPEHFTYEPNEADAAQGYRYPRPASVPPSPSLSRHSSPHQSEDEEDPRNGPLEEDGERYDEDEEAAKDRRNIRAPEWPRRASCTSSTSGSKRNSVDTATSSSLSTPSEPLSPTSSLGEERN
inactive: [1] 0.107 | [2] 0.011 | [3] 0.237 | [4] -0.18 | [5] 0.172 | [6] -0.036 | [7] -0.266 | [8] -0.139 | [9] 0.147 | [10] 0.001 | [11] -0.05 | [12] -0.027 | [13] 0.05 | [14] 0.091 | [15] -0.077 | [16] -0.125 | [17] -0.103 | [18] 0.05 | [19] -0.002 | [20] -0.301

GAPVD1 isoform 6 (UniProt Q14C86)
Sequence of UniProt Q14C86 (Q14C86 whole entry, looked up): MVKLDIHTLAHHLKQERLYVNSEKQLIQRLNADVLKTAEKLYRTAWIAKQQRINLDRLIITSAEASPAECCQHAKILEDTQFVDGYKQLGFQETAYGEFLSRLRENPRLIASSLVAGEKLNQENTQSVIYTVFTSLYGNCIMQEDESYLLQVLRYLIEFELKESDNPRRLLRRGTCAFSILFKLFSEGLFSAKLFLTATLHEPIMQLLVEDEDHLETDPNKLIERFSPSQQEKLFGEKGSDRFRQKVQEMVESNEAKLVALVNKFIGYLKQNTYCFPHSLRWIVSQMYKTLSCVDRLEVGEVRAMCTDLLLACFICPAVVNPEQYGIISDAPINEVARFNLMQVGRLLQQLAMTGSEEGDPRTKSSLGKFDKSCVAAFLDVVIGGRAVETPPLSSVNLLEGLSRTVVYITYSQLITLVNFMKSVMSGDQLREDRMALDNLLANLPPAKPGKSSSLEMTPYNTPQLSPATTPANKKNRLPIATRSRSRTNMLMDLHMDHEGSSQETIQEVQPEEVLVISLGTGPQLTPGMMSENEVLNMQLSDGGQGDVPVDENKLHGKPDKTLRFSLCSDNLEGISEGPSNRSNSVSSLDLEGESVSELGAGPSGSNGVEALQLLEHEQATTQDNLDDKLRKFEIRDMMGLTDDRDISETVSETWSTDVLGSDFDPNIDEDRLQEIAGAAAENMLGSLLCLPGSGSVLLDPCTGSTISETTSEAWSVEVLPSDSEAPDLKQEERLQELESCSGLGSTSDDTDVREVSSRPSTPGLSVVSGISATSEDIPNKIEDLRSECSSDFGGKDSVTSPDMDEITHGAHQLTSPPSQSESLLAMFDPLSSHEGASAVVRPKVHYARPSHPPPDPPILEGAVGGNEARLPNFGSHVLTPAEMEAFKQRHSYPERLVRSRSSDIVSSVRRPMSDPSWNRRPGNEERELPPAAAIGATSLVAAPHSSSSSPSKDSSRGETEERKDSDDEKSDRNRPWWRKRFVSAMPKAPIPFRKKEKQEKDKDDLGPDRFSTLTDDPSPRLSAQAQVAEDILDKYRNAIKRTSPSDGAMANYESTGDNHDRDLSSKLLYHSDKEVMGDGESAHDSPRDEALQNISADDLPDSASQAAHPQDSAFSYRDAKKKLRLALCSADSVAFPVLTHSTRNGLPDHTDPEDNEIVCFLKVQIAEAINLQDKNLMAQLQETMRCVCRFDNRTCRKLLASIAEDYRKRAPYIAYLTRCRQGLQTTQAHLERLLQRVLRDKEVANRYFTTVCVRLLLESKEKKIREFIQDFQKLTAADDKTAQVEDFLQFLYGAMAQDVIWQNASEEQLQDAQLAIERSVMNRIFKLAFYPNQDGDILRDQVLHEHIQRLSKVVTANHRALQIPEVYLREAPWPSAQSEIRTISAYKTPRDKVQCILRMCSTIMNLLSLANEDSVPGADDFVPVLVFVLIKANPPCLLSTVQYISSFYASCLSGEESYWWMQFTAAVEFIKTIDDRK
inactive: [1] 0.023 | [2] 0.072 | [3] -0.09 | [4] -0.092 | [5] -0.15 | [6] -0.017 | [7] -0.043 | [8] -0.016 | [9] -0.135 | [10] 0.028 | [11] 0.009 | [12] -0.077 | [13] -0.139 | [14] -0.073 | [15] 0.049 | [16] 0.063 | [17] 0.087 | [18] 0.124 | [19] 0.003 | [20] -0.048

GBF1 (UniProt Q92538)
inactive: [1] 0.014 | [2] 0.081 | [3] -0.117 | [4] -0.109 | [5] -0.113 | [6] -0.001 | [7] -0.079 | [8] -0.049 | [9] -0.15 | [10] 0.093 | [11] -0.026 | [12] -0.012 | [13] -0.122 | [14] -0.058 | [15] 0.053 | [16] 0.144 | [17] 0.124 | [18] -0.018 | [19] -0.001 | [20] -0.023

HAX1 (UniProt O00165)
inactive: [1] -0.103 | [2] 0.029 | [3] -0.113 | [4] -0.174 | [5] -0.044 | [6] 0.069 | [7] -0.028 | [8] -0.068 | [9] -0.112 | [10] 0.001 | [11] -0.106 | [12] -0.165 | [13] -0.174 | [14] -0.06 | [15] 0.021 | [16] 0.115 | [17] -0.019 | [18] -0.032 | [19] 0.036 | [20] -0.074

HIST2H2BF isoform 2 (UniProt Q5QNW6)
inactive: [1] 0.211 | [2] -0.189 | [3] -0.044 | [4] -0.006 | [5] 0.147 | [6] 0.012 | [7] -0.358 | [8] -0.098 | [9] -0.018 | [10] -0.173 | [11] 0.048 | [12] 0.225 | [13] 0.48 | [14] -0.029 | [15] 0.159 | [16] 0.123 | [17] -0.001 | [18] -0.064 | [19] 0.101 | [20] 0.016

GLA (UniProt P06280)
Sequence of UniProt P06280 (P06280 whole entry, looked up): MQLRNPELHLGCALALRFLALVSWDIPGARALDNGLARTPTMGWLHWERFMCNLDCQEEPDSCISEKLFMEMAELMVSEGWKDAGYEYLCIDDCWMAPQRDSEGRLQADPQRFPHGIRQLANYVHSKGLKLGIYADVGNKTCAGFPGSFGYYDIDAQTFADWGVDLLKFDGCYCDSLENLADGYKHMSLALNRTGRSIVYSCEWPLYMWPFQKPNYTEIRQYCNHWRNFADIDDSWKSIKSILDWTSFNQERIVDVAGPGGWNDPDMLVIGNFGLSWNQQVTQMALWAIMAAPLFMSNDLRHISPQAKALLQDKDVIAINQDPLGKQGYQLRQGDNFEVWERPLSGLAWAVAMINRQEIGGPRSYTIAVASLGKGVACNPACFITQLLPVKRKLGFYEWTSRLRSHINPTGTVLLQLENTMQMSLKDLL
active: [1] -0.529
inactive: [2] -0.051 | [3] 0.021 | [4] -0.007 | [5] -0.039 | [6] -0.04 | [7] 0.005 | [8] 0.03 | [9] 0.064 | [10] 0.035 | [11] 0.04 | [12] -0.049 | [13] -0.143 | [14] -0.066 | [15] -0.034 | [16] 0.056 | [17] 0.027 | [18] -0.03 | [19] -0.036 | [20] 0.029

HNRNPUL2 (UniProt Q1KMD3)
Sequence of UniProt Q1KMD3 (Q1KMD3 whole entry, looked up): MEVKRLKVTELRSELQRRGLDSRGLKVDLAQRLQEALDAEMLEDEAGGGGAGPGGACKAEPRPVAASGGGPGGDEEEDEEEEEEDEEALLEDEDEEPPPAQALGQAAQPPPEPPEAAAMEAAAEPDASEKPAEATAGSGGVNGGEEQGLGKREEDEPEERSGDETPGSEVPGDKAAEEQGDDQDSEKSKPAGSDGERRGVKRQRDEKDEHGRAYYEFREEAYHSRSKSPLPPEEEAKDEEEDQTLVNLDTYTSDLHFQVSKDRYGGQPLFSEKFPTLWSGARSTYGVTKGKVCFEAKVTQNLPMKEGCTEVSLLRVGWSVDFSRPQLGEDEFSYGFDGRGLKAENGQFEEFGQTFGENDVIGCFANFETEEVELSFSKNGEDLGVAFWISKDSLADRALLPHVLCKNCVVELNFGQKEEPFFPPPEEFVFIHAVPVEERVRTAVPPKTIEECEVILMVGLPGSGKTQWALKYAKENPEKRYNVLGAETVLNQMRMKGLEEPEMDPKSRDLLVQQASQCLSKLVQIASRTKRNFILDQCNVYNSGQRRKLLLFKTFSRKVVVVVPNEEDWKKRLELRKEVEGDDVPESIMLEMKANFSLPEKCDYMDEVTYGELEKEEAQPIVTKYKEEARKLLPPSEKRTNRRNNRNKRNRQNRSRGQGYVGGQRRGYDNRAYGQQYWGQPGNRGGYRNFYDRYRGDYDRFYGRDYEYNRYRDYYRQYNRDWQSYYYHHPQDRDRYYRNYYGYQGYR
inactive: [1] 0 | [2] -0.083 | [3] -0.001 | [4] 0.033 | [5] 0.098 | [6] 0.097 | [7] -0.147 | [8] -0.035 | [9] 0.03 | [10] -0.137 | [11] -0.04 | [12] 0.02 | [13] 0.153 | [14] 0.017 | [15] -0.026 | [16] -0.004 | [17] -0.077 | [18] 0.046 | [19] 0.15 | [20] -0.104

GDI1 (UniProt P31150)
inactive: [1] 0.002 | [2] 0.024 | [3] 0.001 | [4] 0.017 | [5] -0.053 | [6] -0.024 | [7] 0.035 | [8] 0.01 | [9] -0.06 | [10] 0.062 | [11] -0.018 | [12] -0.066 | [13] -0.051 | [14] -0.04 | [15] -0.016 | [16] 0.022 | [17] 0.014 | [18] -0.012 | [19] -0.037 | [20] -0.04

HIP1 (UniProt O00291)
inactive: [1] -0.079 | [2] -0.069 | [3] -0.038 | [4] 0.063 | [5] 0.004 | [6] -0.079 | [7] -0.009 | [8] -0.002 | [9] -0.099 | [10] 0.077 | [11] -0.038 | [12] 0.035 | [13] 0.032 | [14] 0.038 | [15] -0.061 | [16] -0.013 | [17] 0.072 | [18] -0.123 | [19] -0.146 | [20] 0.06

FKBP4 (UniProt Q02790)
inactive: [1] -0.014 | [2] 0.017 | [3] -0.05 | [4] -0.011 | [5] -0.114 | [6] 0.024 | [7] 0.033 | [8] -0.002 | [9] -0.092 | [10] 0.012 | [11] 0.005 | [12] -0.071 | [13] -0.114 | [14] -0.053 | [15] 0.039 | [16] 0.035 | [17] 0.072 | [18] 0.01 | [19] -0.02 | [20] -0.029

FARS2 (UniProt O95363)
inactive: [1] -0.058 | [2] 0.064 | [3] -0.126 | [4] 0.079 | [5] -0.058 | [6] -0.097 | [7] 0.039 | [8] 0.039 | [9] 0.018 | [10] -0.168 | [11] -0.006 | [12] 0.003 | [13] -0.222 | [14] 0.012 | [15] 0.028 | [16] 0.073 | [17] 0.022 | [18] -0.027 | [19] -0.11 | [20] 0.005

GLCCI1 (UniProt Q86VQ1)
Sequence of UniProt Q86VQ1 (Q86VQ1 whole entry, looked up): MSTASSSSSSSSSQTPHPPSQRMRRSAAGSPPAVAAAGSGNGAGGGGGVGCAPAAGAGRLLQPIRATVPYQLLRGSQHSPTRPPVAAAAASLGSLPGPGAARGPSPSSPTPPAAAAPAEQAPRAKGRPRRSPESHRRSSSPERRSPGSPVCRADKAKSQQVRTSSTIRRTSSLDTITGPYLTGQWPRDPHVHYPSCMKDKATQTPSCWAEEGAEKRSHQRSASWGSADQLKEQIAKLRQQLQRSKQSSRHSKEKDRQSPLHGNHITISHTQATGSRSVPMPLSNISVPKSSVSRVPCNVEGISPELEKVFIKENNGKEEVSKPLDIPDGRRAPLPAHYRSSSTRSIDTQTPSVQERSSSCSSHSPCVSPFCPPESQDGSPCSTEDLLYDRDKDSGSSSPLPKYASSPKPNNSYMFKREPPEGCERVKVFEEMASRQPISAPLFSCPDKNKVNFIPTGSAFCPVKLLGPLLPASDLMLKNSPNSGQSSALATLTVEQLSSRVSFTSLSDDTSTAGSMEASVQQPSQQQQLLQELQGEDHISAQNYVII
inactive: [1] -0.074 | [2] 0.037 | [3] 0.073 | [4] -0.103 | [5] -0.066 | [6] -0.094 | [7] 0.03 | [8] -0.175 | [9] 0.075 | [10] 0.011 | [11] -0.12 | [12] 0.03 | [13] -0.024 | [14] 0.102 | [15] 0.056 | [16] 0.158 | [17] 0.002 | [18] -0.042 | [19] 0.01 | [20] -0.088

GTF3C5 isoform 3 (UniProt Q9Y5Q8)
Sequence of UniProt Q9Y5Q8 (Q9Y5Q8 whole entry, looked up): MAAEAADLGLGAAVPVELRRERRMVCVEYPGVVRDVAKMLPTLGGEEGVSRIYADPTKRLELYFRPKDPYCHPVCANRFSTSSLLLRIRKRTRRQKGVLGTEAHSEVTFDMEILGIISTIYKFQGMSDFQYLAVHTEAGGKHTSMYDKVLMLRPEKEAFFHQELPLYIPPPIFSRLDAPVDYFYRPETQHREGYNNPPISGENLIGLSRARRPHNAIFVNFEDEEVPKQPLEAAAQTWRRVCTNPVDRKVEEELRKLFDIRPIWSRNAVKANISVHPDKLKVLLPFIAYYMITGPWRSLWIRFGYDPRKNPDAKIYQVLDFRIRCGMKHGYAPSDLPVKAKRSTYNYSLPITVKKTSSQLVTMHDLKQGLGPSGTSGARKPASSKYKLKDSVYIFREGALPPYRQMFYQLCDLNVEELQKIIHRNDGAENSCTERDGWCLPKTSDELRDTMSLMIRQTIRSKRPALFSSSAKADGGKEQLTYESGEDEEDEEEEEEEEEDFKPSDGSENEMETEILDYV
inactive: [1] 0.028 | [2] -0.013 | [3] -0.04 | [4] -0.167 | [5] -0.269 | [6] -0.137 | [7] 0.027 | [8] -0.063 | [9] 0.01 | [10] 0.065 | [11] -0.028 | [12] 0.211 | [13] -0.054 | [14] -0.051 | [15] 0.046 | [16] 0.072 | [17] -0.074 | [18] -0.034 | [19] 0.042 | [20] 0.013

GSK3A (UniProt P49840)
Sequence of UniProt P49840 (P49840 whole entry, looked up): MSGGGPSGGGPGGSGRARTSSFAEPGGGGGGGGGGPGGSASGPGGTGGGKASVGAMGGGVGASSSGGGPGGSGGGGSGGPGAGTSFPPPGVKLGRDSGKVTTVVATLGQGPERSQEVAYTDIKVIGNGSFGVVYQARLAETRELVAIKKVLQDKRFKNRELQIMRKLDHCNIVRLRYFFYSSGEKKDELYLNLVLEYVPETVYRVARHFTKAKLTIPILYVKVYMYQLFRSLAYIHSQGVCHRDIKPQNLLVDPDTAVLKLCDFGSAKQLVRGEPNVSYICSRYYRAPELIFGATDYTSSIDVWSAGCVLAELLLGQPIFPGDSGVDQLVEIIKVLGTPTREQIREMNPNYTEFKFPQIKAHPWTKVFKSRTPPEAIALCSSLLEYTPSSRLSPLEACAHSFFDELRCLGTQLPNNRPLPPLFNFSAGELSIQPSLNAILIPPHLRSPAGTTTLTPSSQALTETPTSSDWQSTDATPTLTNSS
active: [4] 0.308 | [6] 0.383 | [19] 0.454
inactive: [1] -0.052 | [2] -0.027 | [3] -0.01 | [5] -0.024 | [7] -0.004 | [8] 0.011 | [9] -0.033 | [10] 0.038 | [11] -0.02 | [12] 0.014 | [13] -0.054 | [14] 0.051 | [15] -0.03 | [16] -0.053 | [17] 0.015 | [18] -0.004 | [20] 0.193
